DAGLB inhibitor: blocks human DAGLB lipase activity. inhibition, % at 5.17 µM. Q8NCG7. 0.059% of 340,000 active. HEK293T DAGLB membrane lysate, EnzChek fluorogenic substrate. AID 504411; in the data active = inhibition above about 34%
hiPSC survival: enhancers of human iPSC single-cell survival. 0.044% of 360,000 active. survival enhancement, % at 20 µM. hiPSC single-cell survival, ATPlite luminescence; 100% = ROCK inhibitor wells, 0% = DMSO. AID 602274; in the data active = survival enhancement above about 18%;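 note: cells exposed to compounds for 16 hours before the ATP read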
ANO1 block: blocks the mouse calcium-activated chloride channel TMEM16A. 1.2% of 310,000 active. AID 588511. HEK293 TMEM16A/YFP iodide influx fluorescence, ionomycin. Q8BHY3. normalized B-score (activity score, 25-100; higher = stronger inhibition) at 10 µM;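 active = ratio plate-corrected score three or more library SD toward inhibition, starting fluorescence score within five deviations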;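 note: score derived from kinetic fluorescence span divided by baseline fluorescence per well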
Target sequence (Q8BHY3 whole entry, looked up): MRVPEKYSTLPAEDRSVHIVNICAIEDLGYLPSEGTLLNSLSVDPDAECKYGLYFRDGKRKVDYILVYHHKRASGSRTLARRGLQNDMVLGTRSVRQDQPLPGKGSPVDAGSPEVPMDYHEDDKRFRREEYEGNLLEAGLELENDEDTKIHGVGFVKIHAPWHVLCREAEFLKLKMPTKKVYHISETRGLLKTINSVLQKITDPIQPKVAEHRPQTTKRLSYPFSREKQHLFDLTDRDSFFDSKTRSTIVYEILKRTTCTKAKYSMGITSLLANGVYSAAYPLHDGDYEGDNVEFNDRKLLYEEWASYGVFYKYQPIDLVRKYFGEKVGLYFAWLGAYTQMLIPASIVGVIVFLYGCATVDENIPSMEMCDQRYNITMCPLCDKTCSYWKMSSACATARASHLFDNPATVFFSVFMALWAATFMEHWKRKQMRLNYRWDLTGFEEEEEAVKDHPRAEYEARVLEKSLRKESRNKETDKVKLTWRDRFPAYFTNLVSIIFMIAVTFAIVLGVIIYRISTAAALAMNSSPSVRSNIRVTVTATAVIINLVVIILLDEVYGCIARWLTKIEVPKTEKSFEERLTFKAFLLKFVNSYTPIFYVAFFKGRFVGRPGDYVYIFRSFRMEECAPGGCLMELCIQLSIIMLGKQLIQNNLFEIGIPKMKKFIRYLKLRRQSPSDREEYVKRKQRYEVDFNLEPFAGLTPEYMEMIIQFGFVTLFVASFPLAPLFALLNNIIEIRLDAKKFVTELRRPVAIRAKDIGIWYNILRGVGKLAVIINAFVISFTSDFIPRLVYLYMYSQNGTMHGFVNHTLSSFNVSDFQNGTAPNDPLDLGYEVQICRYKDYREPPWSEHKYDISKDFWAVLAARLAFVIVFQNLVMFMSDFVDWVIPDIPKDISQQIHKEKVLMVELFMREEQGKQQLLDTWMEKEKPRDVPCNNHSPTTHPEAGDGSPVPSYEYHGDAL
TMEM16A act: activators or potentiators of mouse TMEM16A chloride channel | 0.3% of 340,000 active | B-score at 10 µM | HEK293 TMEM16A/YFP-H148Q/I152L, iodide quench fluorescence; active compounds read low | AID 623877;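 active = fluorescence-ratio B-score plate-corrected deviation score at least 3 library SD below zero, with starting fluorescence score within 5 deviations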;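 note: channel opened by trigger with iodide after compound preincubation; score built on the fluorescence ratio of max minus min over baseline; more negative score means more quench and so TMEM16A activation or potentiation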
ABCB6 inh MLPCN: inhibitors of human ABC transporter ABCB6; fluorescence ratio to DMSO, % at 10 µM; Q9NP58; 0.19% of 360,000 active; AID 602162; K562-ABCB6 porphyrin accumulation, flow cytometry, 1 h; active compounds read low;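 active = fluorescence ratio to DMSO below 75%, the collection mean minus 3 SD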;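 note: signal is porphyrin accumulated inside mitochondria; lower ratio means ABCB6 inhibition with less porphyrin fluorescence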
TMEM16A reconf: reconfirmed blocker of mouse TMEM16A calcium-activated chloride channel. shares compounds with ANO1 block. HEK293 TMEM16A/YFP-H148Q, iodide quench fluorescence; ionomycin added to raise cell calcium. inhibition, % at 10 µM. 39% of 2,300 active. AID 652189;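 active = mean duplicate percent inhibition, scaled so buffer wells are 0 and the reference blocker 100, over three buffer SD above buffer mean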
HEK293 Ca mobil: alters calcium mobilization in TMEM16A HEK293 cells, counter-screen | shares compounds with ANO1 block | TMEM16A/YFP HEK293, Fluo4 calcium mobilization | calcium response (% of ionomycin), % at 10 µM | 2% of 2,300 active | AID 652231;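 active = duplicate-averaged calcium signal over 20% of the ionomycin maximum, relative to buffer baseline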;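 note: each well's signal is peak minus trough fluorescence divided by its pre-addition baseline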
Parental YFP cnt: acts in parental YFP-HEK293 cells lacking TMEM16A, counter-screen; shares compounds with ANO1 block; iodide YFP quench, ionomycin; YFP ratio F(max-min)/F0 at 10 µM; 2,300 tested, under 10 active;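 active = yellow fluorescent protein signal ratio exceeding the buffer control mean by over 5 SD of those controls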;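 note: ratio is mean of duplicate wells from kinetic YFP trace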
ClC-1 rat inh: selectivity of TMEM16A inhibitors: inhibition of rat ClC-1 chloride channel. CHO ClC-1-YFP, iodide influx fluorescence quench; iodide control reads 0, buffer control 100. ratio percent, % at 10 µM. 2,300 tested, under 10 active. AID 652236. shares compounds with ANO1 block;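 active = duplicate-mean ratio percent above the mean of iodide-only control wells, which defines zero, plus 5 of their SD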;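 note: higher percent means stronger block of ClC-1 iodide influx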
Hits are given with their value; 0 = inactive; - = no result shown. The list is not random: actives were taken first. Their share in the collection is about 1.5%.

SMILES	DAGLB inhibitor	hiPSC survival	ANO1 block	TMEM16A act	ABCB6 inh MLPCN	TMEM16A reconf	HEK293 Ca mobil	Parental YFP cnt	ClC-1 rat inh
Cc1ccnc(NS(=O)(=O)c2ccc(NS(=O)(=O)c3ccc([N+](=O)[O-])cc3)cc2)n1	0	0	0	0	0	-	-	-	-
Cc1ccc(CNC(=O)c2ccccc2NS(=O)(=O)c2ccc(Cl)nc2)cc1	0	0	100	0	0	18%	0	0	0
N#CC(C#N)=C1C=CC=CN1/C(=C\c1ccccc1)C(=O)c1cccs1	0	0	0	0	0	-	-	-	-
CCN(C[C@H]1N[C@@](CC)(C(=O)OC)[C@H]2C(=O)N(Cc3ccccc3)C(=O)[C@@H]12)C(=O)c1ccc(C(C)(C)C)cc1	0	0	-	-	0	-	-	-	-
C/C=C1\COC(C(=O)NCc2ccncc2)(C(F)(F)F)C=C1C=C1CCCCC1 (stereo unspecified)	0	0	0	0	0	-	-	-	-
CCOC(=O)c1sc(NC(=O)CSc2nc3c(cc2C#N)CCCCCC3)c(C#N)c1C	0	0	100	0	0	0	0	0	0
CC1CCN(C(=O)c2cc(-c3ccc4c(c3)OCO4)on2)CC1	0	0	0	0	0	0	0	0	0
O=C(Nc1ccc2c(c1)OCO2)c1noc2c1CCCC2	0	0	0	0	0	-	-	-	-
N#CC(C#N)=c1ccc2c(c1)N1C3=C(CCCC3)CC3CCCCC31N=2 (stereo unspecified)	0	0	25	0	0	0	0	0	0
CCOC(=O)c1sc(NC(=O)CSc2n[nH]c(-c3ccc(Cl)cc3Cl)n2)c(C#N)c1C	0	0	25	0	0	50%	0	0	0
Cc1ccc(NC(=O)C(C)c2ccc(-c3ccccc3)c(F)c2)c(C)c1 (stereo unspecified)	0	0	25	0	0	0	0	0	0
CCn1c(=O)cc(OCC(=O)O)c2ccccc21	0	0	0	0	0	-	-	-	-
O=C(O)c1cc(S(=O)(=O)N2CC=C(c3ccccc3)CC2)ccc1O	0	0	-	0	0	-	-	-	-
COc1ccc(Cl)cc1NC(=O)CN(C)C1CCCCC1	0	0	0	0	0	0	0	0	0
CCN(CC)S(=O)(=O)c1cccc(C(=O)OCC(=O)c2ccc3c(c2)NC(=O)CO3)c1	0	0	25	0	0	0	0	0	0
Cc1cc(C(=O)Cn2nnc(-c3ccc(Cl)cc3)n2)c(C)n1CC1CCCO1 (stereo unspecified)	0	0	25	0	0	22.0%	0	0	0
CC(C)COC(=O)n1c(=O)oc2cc(S(=O)(=O)N3CCCCC3)ccc21	0	0	0	0	0	-	-	-	-
O=CNn1cnc2c(oc3nc(-c4ccccc4)cc(-c4ccco4)c32)c1=O	0	0	25	0	0	17.5%	0	0	0
CC(=O)c1c(C)[nH]c(C(=O)OCc2ccc([N+](=O)[O-])cc2)c1C	0	0	0	0	0	-	-	-	-
CCCC/C(O)=C1\C(=O)CC(C)(C)CC1=Nc1ccccc1OC	0	0	25	0	0	0	0	0	0
CN(C(=O)CSc1nc2sc3c(c2c(=O)n1C)CCC3)C1CCS(=O)(=O)C1 (stereo unspecified)	0	0	-	0	0	-	-	-	-
CCCc1cc(C(=O)NCc2cccnc2)no1	0	0	0	0	0	-	-	-	-
Cc1c(C(=O)N2CCCCC2)oc2ccc(S(=O)(=O)N3CC(C)CC(C)C3)cc12 (stereo unspecified)	0	0	25	0	0	21%	0	0	0
CC1CCCCN1C(=O)COC(=O)C1CCN(S(=O)(=O)c2c(Cl)cccc2Cl)CC1 (stereo unspecified)	0	0	0	0	0	-	-	-	-
CC1CCCN(S(=O)(=O)c2ccc(C(=O)Nc3nnc(-c4ccccc4Cl)o3)cc2)C1 (stereo unspecified)	0	0	100	0	0	22.5%	0	0	0
SMILES	DAGLB inhibitor	hiPSC survival	ANO1 block	TMEM16A act	ABCB6 inh MLPCN	TMEM16A reconf	HEK293 Ca mobil	Parental YFP cnt	ClC-1 rat inh
CC(=O)N1c2ccc(S(=O)(=O)NCC3CCC(C(=O)NCc4ccco4)CC3)cc2CC1C (stereo unspecified)	0	0	0	0	0	-	-	-	-
Cc1ccc(-c2cc(C(=O)N(C)CC(=O)Nc3ccccc3Br)c3ccccc3n2)o1	0	0	0	0	0	-	-	-	-
COc1ccc(CNC(=O)CCSc2nc(-c3ccc4c(c3)OCO4)cc(C(F)(F)F)n2)cc1	0	0	0	0	0	0	0	0	0
CCOc1ccc(NC(=O)Cn2nnc3c(cnn3-c3ccc(F)cc3)c2=O)cc1	0	0	0	0	0	-	-	-	-
CC1CN(S(=O)(=O)c2cccc(C(=O)N(C)C3CCCCC3)c2)CC(C)O1 (stereo unspecified)	0	0	-	-	0	-	-	-	-
O=C(NNC(=S)Nc1ccc(Cl)c(Cl)c1)c1cccc([N+](=O)[O-])c1	-	0	100	0	0	78.5%	0	0	0
CCOC(=O)c1sc(N2C(=O)C(O)=C(C(=O)c3ccco3)C2c2cccc([N+](=O)[O-])c2)nc1C (stereo unspecified)	0	0	0	0	0	-	-	-	-
Cc1cc(NNC(=O)c2cccc(C(F)(F)F)c2)nc2c1c(C)nn2C	0	0	25	0	0	0	0	0	0
Cc1cc(Cl)cc2c1NC(=O)[C@]21[C@@H]2C(=O)N(Cc3ccccc3)C(=O)[C@@H]2[C@@H]2CCCN21	0	0	25	0	0	0	0	0	0
Cc1ccc(C(=O)Nc2nc(=O)n(C(=O)C3CC3)s2)cc1	0	0	0	0	0	-	-	-	-
CC(OC(=O)c1cccc(O)c1)C(=O)N(C)Cc1ccccc1 (stereo unspecified)	0	0	0	0	0	-	-	-	-
CC(=O)OCC(=O)Nc1ccc([N+](=O)[O-])cc1Cl	0	0	0	0	0	-	-	-	-
CC1CCCCC12NC(=O)N(CC(=O)Nc1ccc(N3CCCCC3)cc1)C2=O (stereo unspecified)	0	0	-	0	0	-	-	-	-
CC(=O)Nc1ccc(S(=O)(=O)N2CCC(C(=O)NCCC(=O)NCc3ccncc3)CC2)cc1	0	0	0	0	0	-	-	-	-
Nc1c(S(=O)(=O)c2ccccc2)c2nc3ccccc3nc2n1Cc1ccco1	0	0	0	0	0	-	-	-	-
Cc1ccc(NC(=S)NC2CCSc3ccccc32)cc1C (stereo unspecified)	0	0	0	0	0	-	-	-	-
CCCc1cc(C(=O)NCc2ccccc2)no1	0	0	100	0	0	0	0	0	0
O=C1Nc2ccccc2C(=O)N2c3ccccc3NC(=O)C12 (stereo unspecified)	-	0	-	-	0	-	-	-	-
O=C(/C=C/c1cccc(C(F)(F)F)c1)NNC(=O)c1ccncc1	0	0	-	0	0	-	-	-	-
N#CC(c1nc2ccccc2nc1N1CCCC1)S(=O)(=O)c1ccccc1 (stereo unspecified)	0	0	0	0	0	-	-	-	-
CCCCNC(=O)C1(C)CCCCN1C(=O)c1cc(C)n(C(C)(C)C)n1 (stereo unspecified)	-	0	-	-	0	-	-	-	-
C/C(N)=C(/C#N)C(=O)COC(=O)C1CCC(C(C)(C)C)CC1 (stereo unspecified)	0	0	25	0	0	28.0%	0	0	0
